In the library only some 1.3% were active in any assay of this set; here they are far more common.
Pin1 inh – blocks the human prolyl isomerase Pin1; Q13526; Pin1 FP peptide displacement, HiFluor488, 10 min; Potency, µM (titrated, usually from 115 µM), for the others: at the highest dose activity, negative = inhibition, actives largely listed as inhibitors; actives 0.009% (n = 390,000); active means well fitted inhibition curve with a large enough effect in the polarisation, with a control signal flat, not every such curve was filed as active; inconclusive means small, poorly fitted or top-dose-only effect, or effect the other way, or a change in a side signal; inactive means no such curve, though single readings can be large or run the other way; the % refers to the polarisation; further: potency means the concentration at half of the fitted maximal effect; on the % scale 0 is the no-effect control and ±100 the full control effect
WRN helicase inh – blocks human WRN helicase. actives 0.46% (n = 360,000). Q14191. Potency, µM (titrated, usually from 114 µM), without a hit: top-dose activity change, negative = inhibition, usual class: inhibitors. WRN helicase unwinding, fluorescent forked duplex, kinetic; further: potency means the concentration at half of the fitted maximal effect; on the % scale 0 is the no-effect control and ±100 the full control effect; nearly all actives have a fitted effect of over 55% in size
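Enzyme (20 nM final) and test compound sit together 15 min at room temperature before substrate addition. Substrate is a single-forked duplex oligonucleotide (100 nM) labelled with fluorophore and quencher, with 2 mM ATP; helicase unwinding raises red fluorescence, read kinetically.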
FEN1 inhibitor – human FEN1 inhibition; actives 0.35% (n = 390,000); Recombinant FEN1 flap cleavage, fluorescence, 15 min; AID 588795; P39748; Potency, µM (titrated, usually from 114 µM), for inactives: top-dose activity change, negative = inhibition, hits mostly inhibitors; further: potency means the concentration at half of the fitted maximal effect; on the % scale 0 is the no-effect control and ±100 the full control effect; nearly all actives have a fitted effect of over 65% in size
Target sequence (P39748 whole entry, looked up): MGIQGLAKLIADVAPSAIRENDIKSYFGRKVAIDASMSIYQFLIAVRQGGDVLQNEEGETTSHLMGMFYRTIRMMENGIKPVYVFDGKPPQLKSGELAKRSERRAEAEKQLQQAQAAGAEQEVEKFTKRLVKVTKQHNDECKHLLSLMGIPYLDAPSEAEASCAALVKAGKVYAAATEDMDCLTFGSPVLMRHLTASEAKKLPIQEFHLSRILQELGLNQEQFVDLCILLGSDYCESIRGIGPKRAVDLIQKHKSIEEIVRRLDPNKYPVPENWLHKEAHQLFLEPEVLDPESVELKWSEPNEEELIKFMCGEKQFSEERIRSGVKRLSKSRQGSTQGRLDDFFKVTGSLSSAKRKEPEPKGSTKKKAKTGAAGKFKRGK
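In this screen, 50 nM flap DNA substrate was added to 10 nM FEN1 pretreated with compound for 15 min at room temperature; cleavage was followed with reads at 0 and 15 min, and Hill fitting gave concentration–response parameters.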
GRP78 ERSR act – ER stress response induction in glioma. U87-MG GRP78 promoter luciferase reporter, 16 h. AID 602332. Potency, µM, without a hit: at the highest dose activation, most hits filed as activators. actives 0.02% (n = 420,000); further: potency means the concentration at half of the fitted maximal effect; series mostly up to about 76 µM; % of control where 0% means no effect; nearly all actives have a fitted effect of over 35% in size
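ERSR induction read as luciferase luminescence (Bright-Glo, 10 min at room temperature) in stably transfected human U87-MG glioma cells exposed to compounds for 16 h, using GRP78 as sensor.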
Tb PGK inh – T. brucei PGK inhibition; AID 602233; Potency, µM (titrated, usually from 57.5 µM), for the others: at the top dose activity change, negative = inhibition, most hits filed as inhibitors; PGK/GAPDH coupled, Kinase-Glo luminescence, 60 min; actives 0.043% (n = 380,000); P07378; further: potency means the concentration at half of the fitted maximal effect; on the % scale 0 is the no-effect control and ±100 the full control effect; nearly all actives have a fitted effect of over 60% in size
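Luminescent ATP detection (Kinase-Glo Plus) follows a 60-minute room-temperature incubation, with wells lacking PGK as controls. Buffer: 100 mM TEA (pH 7.6), 5 mM MgCl2, 0.01% Tween-20. Coupling enzyme GAPDH (100 nM final) supplies unstable 1,3-BPG in-well.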
PI5P4K alpha inh – PI5P4K alpha (human) kinase inhibition | AID 652105 | P48426 | actives 1.2% (n = 330,000) | PI5P4Kalpha enzyme, ADP-Glo luminescence, 60 min; active compounds read low | max response, %; active means max response of -50% or lower; inconclusive means between -30% and -50%; inactive means -30% or higher; further: value at the top dose of about 77 µM; on the % scale 0 is the no-effect control and ±100 the full control effect
Target sequence (P48426 whole entry, looked up): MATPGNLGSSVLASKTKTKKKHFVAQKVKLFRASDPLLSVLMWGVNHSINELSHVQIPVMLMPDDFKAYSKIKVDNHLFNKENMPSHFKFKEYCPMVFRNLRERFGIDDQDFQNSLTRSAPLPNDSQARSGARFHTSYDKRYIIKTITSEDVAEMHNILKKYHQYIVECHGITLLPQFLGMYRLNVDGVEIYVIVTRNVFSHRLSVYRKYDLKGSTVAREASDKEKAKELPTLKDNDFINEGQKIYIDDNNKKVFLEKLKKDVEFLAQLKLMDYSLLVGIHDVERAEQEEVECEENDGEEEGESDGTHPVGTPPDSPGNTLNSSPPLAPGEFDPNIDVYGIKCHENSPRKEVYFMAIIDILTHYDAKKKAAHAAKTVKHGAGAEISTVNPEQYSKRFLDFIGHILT
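Controls without substrate or without enzyme flank wells where PI5P4Kalpha converts substrate using 5 microM ATP (final). Incubation lasts 60 minutes at room temperature; ADP formed is read by ADP-Glo luminescence.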
The depositor's hits bear a star; ! = a repeat was not active; [ ] = remark or other dose. Unless noted, the call rests on the fitted dose curve; in most records, active means well fitted curve in the direction sought with a large enough effect; inconclusive means small, poorly fitted or top-dose-only effect, or another doubt; inactive means no such curve, though single readings can be large; an effect the other way counts as inactive or inconclusive.

What do the screens show for `COC(=O)C1CCN(C(c2cc(OC)c(OC)c(OC)c2)c2sc3nc(C)nn3c2O)CC1` (stereo not given)?
Pin1 inh: 4%; WRN helicase inh: -1%; FEN1 inhibitor: -2%; GRP78 ERSR act: -1%; Tb PGK inh: inactive; PI5P4K alpha inh: 5

How did CN(C)c1ccc(/C=C/c2nc3ccccc3s2)cc1 do in these assays?
Pin1 inh: inconclusive; WRN helicase inh: 5%; FEN1 inhibitor: 50µM*!; GRP78 ERSR act: -13%; Tb PGK inh: -16%; PI5P4K alpha inh: 2

How did COC(=O)COc1ccc2c(-c3ccc(OC)cc3)cc(=O)oc2c1 do in these assays?
Pin1 inh: 0%; WRN helicase inh: -26%; FEN1 inhibitor: -1%; GRP78 ERSR act: 25µM*; Tb PGK inh: -2%; PI5P4K alpha inh: 3

What do the screens show for `COc1ccc(-n2sc3ccc(F)cc3c2=O)cc1`?
Pin1 inh: -21%; WRN helicase inh: 4%; FEN1 inhibitor: inconclusive; GRP78 ERSR act: -11%; Tb PGK inh: -6%; PI5P4K alpha inh: -87*

What do the screens show for `Cc1cc(C)nc(/N=c2/ssnc2Cl)c1`?
Pin1 inh: -8%; WRN helicase inh: -33%; FEN1 inhibitor: 0%; GRP78 ERSR act: -5%; Tb PGK inh: inactive; PI5P4K alpha inh: -1

How did N=C1/C(=C\c2ccc(-c3cccc(Cl)c3)o2)C(=O)N=C2SC=C(c3ccccc3)N12 do in these assays?
Pin1 inh: inconclusive; WRN helicase inh: inconclusive; FEN1 inhibitor: -2%; GRP78 ERSR act: 0%; Tb PGK inh: -7%; PI5P4K alpha inh: -55*

What do the screens show for `CCCCCCCCCC[n+]1ccc(/C=C/c2c[nH]c3ccccc23)cc1`?
FEN1 inhibitor: 89µM*; GRP78 ERSR act: -12%

Results for NC(=O)C1CCN(c2nnc(-c3ccc(Br)cc3)s2)CC1 ?
Pin1 inh: -2%

How did COc1cc(=O)n2c(c1C(=O)N(C)Cc1nonc1C)CCN(C(=O)c1cccc(C)c1C)CC2 do in these assays?
GRP78 ERSR act: 0%

Results for Nc1ccc(-c2nc3nc(N)nc(N)c3nc2-c2ccc(N)cc2)cc1 ?
Pin1 inh: 3%; WRN helicase inh: -26%; FEN1 inhibitor: -35%; GRP78 ERSR act: -6%; Tb PGK inh: -5%; PI5P4K alpha inh: -51*

How did Cc1c(C(=O)N(C)Cc2cscn2)sc2ncnc(NC[C@H]3CCc4ccccc4O3)c12 do in these assays?
GRP78 ERSR act: 1%

How did O=C1CC(C(=O)N2CCCC(c3nc(-c4ccncc4)ncc3-c3ccccc3)C2)C2(CCCCC2)O1 (stereo not given) do in these assays?
GRP78 ERSR act: 3%

What do the screens show for `Cc1cccc(C(=O)N2CCOc3ccc(CN(C)Cc4cc(C5CC5)n[nH]4)cc3C2)n1`?
GRP78 ERSR act: -5%

Results for O=c1cc(-c2ccccc2Cl)oc2c([N+](=O)[O-])c(O)cc(O)c12 ?
Pin1 inh: -4%; WRN helicase inh: -9%; FEN1 inhibitor: inconclusive; GRP78 ERSR act: -6%; Tb PGK inh: -4%; PI5P4K alpha inh: -96*

What do the screens show for `O=[S+]([O-])(c1c(F)cccc1F)N1CCN([S+](=O)([O-])c2csc3ccccc23)CC1`?
Pin1 inh: -1%

Results for O=C(O)c1ccc(/C=N/NC(=O)c2cc(-c3ccc4c5c(cccc35)CC4)n[nH]2)cc1 ?
Pin1 inh: inconclusive; WRN helicase inh: inconclusive; FEN1 inhibitor: inconclusive; GRP78 ERSR act: 10%; Tb PGK inh: inconclusive; PI5P4K alpha inh: -73*

What do the screens show for `Cc1cc(CNC(=O)CCN2Cc3cc(Cl)ccc3OC(C)C2)nn1C` (stereo not given)?
GRP78 ERSR act: -3%

What do the screens show for `COc1ccc(OC)c(-c2csc(NC(=O)Cc3ccc(F)cc3)n2)c1`?
Pin1 inh: 3%; WRN helicase inh: -9%; FEN1 inhibitor: -20%; GRP78 ERSR act: -2%; Tb PGK inh: -2%; PI5P4K alpha inh: 21

Results for CCO/C=C1\SC(=S)N(c2ccc(Cl)cc2)C1=O ?
Pin1 inh: 51%; WRN helicase inh: inconclusive; FEN1 inhibitor: 1%; GRP78 ERSR act: -2%; Tb PGK inh: 0%; PI5P4K alpha inh: -5

What do the screens show for `Cc1nn(C)cc1/C=C1\SC(=S)NC1=O`?
Pin1 inh: 9%; WRN helicase inh: -21%; FEN1 inhibitor: 10%; GRP78 ERSR act: 2%; Tb PGK inh: inactive; PI5P4K alpha inh: -82*

What do the screens show for `OCCN1CCN(Cc2ccc3c(c2)CN(Cc2ccc4ccccc4c2)CCO3)CC1`?
GRP78 ERSR act: -6%

How did CC1=C(C(=O)OCc2ccccc2)C(c2ccccc2)NC(=O)N1CCCC(=O)O (stereo not given) do in these assays?
Pin1 inh: -4%; WRN helicase inh: -3%; FEN1 inhibitor: -2%; GRP78 ERSR act: -2%; Tb PGK inh: -11%; PI5P4K alpha inh: -77*

How did C=CC(=O)N1C/C(=C/c2ccc(F)cc2)C(=O)/C(=C\c2ccc(F)cc2)C1 do in these assays?
Pin1 inh: inconclusive; WRN helicase inh: 40µM*; FEN1 inhibitor: -18%; GRP78 ERSR act: -12%; Tb PGK inh: 10µM*; PI5P4K alpha inh: -22

How did O=c1c2ccccc2nc(-c2ccccc2O)n1Cc1ccccc1 do in these assays?
Pin1 inh: -7%

What do the screens show for `COCc1ccc(C(=O)N2CCOc3c(cc(-c4cc(C)c5cccc(OC)c5n4)cc3OC)C2)o1`?
GRP78 ERSR act: -3%

How did Cc1cc(C(=O)COC(=O)c2ccco2)c(C)n1Cc1ccco1 do in these assays?
Pin1 inh: inconclusive; WRN helicase inh: -14%; FEN1 inhibitor: 13%; GRP78 ERSR act: -8%; Tb PGK inh: -7%; PI5P4K alpha inh: -55*

Results for COc1ccccc1NC(=O)C(OC(=O)CNC(=O)c1ccccc1)c1ccccc1 (stereo not given) ?
Pin1 inh: 5%

Results for O=C1Cc2cc(S(=O)(=O)N3CCN(c4ccc(Br)cc4)CC3)ccc2N1 ?
Pin1 inh: 48%[230 µM]

How did COc1cc(/C=C2/C(=O)NN(c3ccccc3)C2=O)cc(Br)c1O do in these assays?
Pin1 inh: 12%; WRN helicase inh: -13%; FEN1 inhibitor: -22%; GRP78 ERSR act: inconclusive; Tb PGK inh: -6%; PI5P4K alpha inh: -55*

Screens (PubChem)
